PTHR1 agonist – PTHR1 (human) receptor agonism | Potency, µM (doses to about 115 µM), most hits filed as activators | Q03431 | 410,000 tested, 0.075% active | HEK293 GP2 PTHR1 cells, GloSensor cAMP luminescence, 1 h | AID 743266; note: nearly all actives have a fitted effect of over 55% in size
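HEK-293-derived GP2 cells expressing PTHR1 and a GloSensor cAMP reporter, 3,000/well, plated overnight, given luciferin plus IBMX (each 0.5 mM as added) for 1 h at 37 °C, then compound for 1 h at 37 °C. Luminescence was read after 15 min at room temperature.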
GLP1R ag – GLP-1 receptor (human) agonism; P43220; HEK293 GLP-1R CRE-luciferase, luminescence, 4-6 h; cells express a hypersensitive GLP-1R form; Potency, µM (doses to about 45.6 µM), usual class: activators; 380,000 tested, 0.007% active
Target sequence (P43220 whole entry, looked up): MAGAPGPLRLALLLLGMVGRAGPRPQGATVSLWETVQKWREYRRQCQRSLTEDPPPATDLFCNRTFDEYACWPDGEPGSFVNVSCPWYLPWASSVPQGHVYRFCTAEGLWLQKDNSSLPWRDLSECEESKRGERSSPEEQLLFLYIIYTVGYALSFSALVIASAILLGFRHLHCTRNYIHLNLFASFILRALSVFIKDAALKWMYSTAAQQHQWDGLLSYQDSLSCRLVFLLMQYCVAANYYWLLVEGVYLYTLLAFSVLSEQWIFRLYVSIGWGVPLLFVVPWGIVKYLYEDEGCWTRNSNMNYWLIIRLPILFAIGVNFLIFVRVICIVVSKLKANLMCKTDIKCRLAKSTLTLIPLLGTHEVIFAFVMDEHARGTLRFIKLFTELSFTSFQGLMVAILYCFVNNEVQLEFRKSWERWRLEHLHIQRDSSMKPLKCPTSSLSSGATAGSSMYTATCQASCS
RGS4 inhibitor – human RGS4 inhibition. P49798. Transcreener GDP fluorescence polarization, RGS4-accelerated GTP hydrolysis. Potency, µM (titrated, usually from 114 µM), usual class: inhibitors. 390,000 tested, 0.039% active; note: nearly all actives have a fitted effect of over 75% in size
Target sequence (P49798 whole entry, looked up): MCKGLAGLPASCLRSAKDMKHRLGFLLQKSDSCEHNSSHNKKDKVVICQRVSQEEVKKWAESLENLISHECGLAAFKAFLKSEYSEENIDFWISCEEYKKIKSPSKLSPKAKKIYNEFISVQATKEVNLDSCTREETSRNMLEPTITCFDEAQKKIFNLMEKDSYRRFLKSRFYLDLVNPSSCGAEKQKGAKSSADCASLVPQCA
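MLSMR compounds (23 nl, pin-transferred) preincubated 10 min at room temperature with a 500nM (2x) first reagent, then RGS4 at 900nM (2x) plus Transcreener GDP mix added; fluorescence polarization (620/688 nm) read before and after 90 min at 30 °C.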
GLP-1R inv ag – GLP-1 receptor (human) inverse agonism. HEK293 GLP-1R CRE-luciferase, luminescence, 24 h; GLP-1R form is constitutively active. Potency, µM (series often up to 38.3 µM), hits mostly inhibitors. 410,000 tested, 1.6% active. AID 624417; note: nearly all actives have a fitted effect of over 55% in size
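Readout was luciferase luminescence, measured 12 min after detection reagent at room temperature. Beforehand, GLP-1R reporter HEK293 cells had sat 12 h, then received compounds for 24 hr at 37 deg C.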
HEK293 tox – cytotoxicity counter-screen for GLP-1 receptor inverse agonists; Potency, µM (series often up to 38.3 µM), hits mostly inhibitors; AID 624418; HEK293 cAMP-luciferase reporter cells, luminescence, 24 h; 410,000 tested, 0.13% active;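 note: loss of luciferase light is scored as toxicity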
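MLSMR compounds, 24 hr on cells at 37 deg C/5% CO2; luminescence after luciferase reagent (12 min RT). Inhibition counted as the undesired cytotoxic outcome.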
Each line names hits and unclear results; the compound was inactive in the other large screens; ! = a repeat was not active. This is a sample that favours compounds with a hit; in the whole collection about 1.7% have one here. Calls come from the whole dose curve; as a rule, active = well fitted curve in the direction sought with a large enough effect; inconclusive = small, poorly fitted or top-dose-only effect, or another doubt; inactive = no such curve, though single readings can be large; an effect the other way counts as inactive or inconclusive.

Cc1ccc2c(CC(=O)Nc3ccc(S(=O)(=O)N4CCCCC4C)cc3)coc2c1 (stereo not given)	GLP-1R inv ag 11µM (no result: GLP1R ag)
CCOC(=O)c1sc2ncn(CC(=O)Nc3ccc(N(C)C)cc3)c(=O)c2c1C	none
O=[N+]([O-])c1ccccc1S(=O)NCc1c(Cl)cccc1Cl (stereo not given)	none (no result: RGS4 inhibitor)
CC(O)(c1ccccc1)C(C(c1ccccc1)N1CCOCC1)N1CCOCC1 (stereo not given)	none
CCCCn1c(O)c(/C=C2\C=NN=C2c2ccccc2)sc1=S	none
CCSC(=Nc1ccccc1)N1CCOCC1	HEK293 tox inconclusive
O=C(OCc1cn([C@@H]2CN(C(=O)c3cccs3)[C@@H](c3ccc(Cl)cc3)C[C@H]2O)nn1)c1ccccc1	none (no result: RGS4 inhibitor)
O=c1c2cnn(-c3ccccc3)c2nc(-c2cccs2)n1-c1ccc(Cl)cc1	none
Oc1c(N=NC(=S)Nc2ccccc2F)c2ccccc2n1Cc1ccccc1Cl	none
O=C1NC[C@@H](CCCCN2CCN(CCC3CCCCC3)C(=O)C2=O)N(CC2CCCCC2)C1=O	none (no result: RGS4 inhibitor)
COc1cc(CNC(C)(C)CO)cc(Br)c1OCc1ccc(Cl)cc1Cl	GLP-1R inv ag inconclusive
COc1cc(CNC2CCCC2)cc(Cl)c1OCc1ccccc1Cl	GLP-1R inv ag 8.9µM, HEK293 tox inconclusive
S=C(Nc1ccc(Cl)cc1)NC1CC2CCC(C1)N2Cc1ccccc1 (stereo not given)	GLP-1R inv ag 7.1µM
CC(C)=CCC/C(C)=C\CC/C(C)=C\CC/C(C)=C\CC1=C(C)C(=O)c2ccccc2C1=O	none (no result: PTHR1 agonist, RGS4 inhibitor, GLP-1R inv ag, HEK293 tox)
CCOC(=O)C1CCCN(C(=O)c2[nH]c3ccccc3c2Sc2ccc(Cl)cc2)C1 (stereo not given)	GLP-1R inv ag 11.2µM, HEK293 tox inconclusive (no result: GLP1R ag)
Cc1cc(NC(=O)CSc2nnc(COc3ccccc3)n2Cc2ccco2)no1	none
COc1ccc(OCc2cc(C(=O)NCC3CCOCC3)no2)c(Cl)c1	none
O=C(Nc1ccc(F)c(F)c1)c1cc(S(=O)(=O)NC2CCCC2)ccc1F	GLP-1R inv ag 10µM (no result: GLP1R ag)
CCOC(=O)C1=C(C)N=c2s/c(=C\c3cccc(OCC(=O)O)c3)c(=O)n2C1c1ccccc1OC (stereo not given)	none
CCC(CC)NC(=O)CON=C1c2ccccc2-c2ccccc21	GLP-1R inv ag 8.9µM
CCCCOc1ccc(NC(=O)CSc2cccc3cccnc23)cc1	GLP-1R inv ag 2.8µM, HEK293 tox inconclusive
CCC1C(=NO)C(CC)C(c2ccccc2)NC1c1ccccc1 (stereo not given)	GLP-1R inv ag 3.55µM, HEK293 tox inconclusive
CCNC(=O)CON=C1c2ccccc2-c2ccccc21	GLP1R ag inconclusive, GLP-1R inv ag inconclusive
CC(C)(C)c1ccc(OCCOc2ccc(C(C)(C)C)cc2NC=O)c(NC=O)c1	GLP-1R inv ag 4.5µM
Cc1c(C(=O)OCc2nc3ccsc3c(=O)[nH]2)oc2ccccc12	none
COCCn1c(C)cc(C(=O)COC(=O)c2cccc(O)c2)c1C	GLP-1R inv ag 0.891µM
COc1ccc(OC)c(NC(=O)CN(Cc2ccc(F)cc2)C2CCCCC2)c1	GLP-1R inv ag 3.5µM
CCCCCC(=O)NCC(C)NC(=O)CCCCC (stereo not given)	none
CCOc1cc(Cn2c(-c3ccc(O)c(OCC)c3)nc3ccccc32)ccc1O	GLP-1R inv ag inconclusive (no result: GLP1R ag)
O=c1cc(-c2ccccc2)oc2cccc(O)c12	RGS4 inhibitor 8.4µM!
CC(Oc1ccccc1)C(=O)NNC(=O)c1ccccn1 (stereo not given)	GLP-1R inv ag inconclusive, HEK293 tox inconclusive
CC(C)N1[N]C(=C2C=c3cc(O)ccc3=N2)c2c(N)ncnc21	none (no result: PTHR1 agonist, RGS4 inhibitor, GLP-1R inv ag, HEK293 tox)
O=C(Cc1ccccc1F)Nc1nc(-c2ccc(F)cc2)cs1	GLP-1R inv ag 8.91µM
CN(C(=O)CSc1ccc(S(=O)(=O)N2CCCCC2)cn1)c1ccccc1	none
COC(=O)C=CC(=NNc1ccccc1)c1ccccc1	GLP1R ag inconclusive, GLP-1R inv ag 7.9µM
CC(Oc1cccc(Br)c1)C(=O)NNC(=O)c1ccccn1 (stereo not given)	GLP-1R inv ag 11.2µM, HEK293 tox inconclusive
CSc1ccc(S(=O)(=O)N2c3ccccc3CC2C)cc1 (stereo not given)	GLP-1R inv ag 5µM
Cc1cc(C(=O)NCC(=O)Nc2ccc(F)c(F)c2)c(C)o1	none
COc1cc(NC(=O)CCn2c(=S)[nH]c3ccccc3c2=O)cc(OC)c1OC	none (no result: RGS4 inhibitor)
CC1=C(CO)C(=O)OC([C@@H](C)C2CC[C@H]3C4C[C@H]5O[C@]56[C@@H](O)C=CC(=O)[C@]6(C)C4CC[C@]23C)C1 (stereo not given in full)	RGS4 inhibitor inconclusive, HEK293 tox 13µM
O=C(CSc1ncc2c(n1)-c1ccccc1N(Cc1ccc(F)cc1)S2(=O)=O)c1ccc(Cl)cc1	none (no result: GLP1R ag)
Cc1ccc(S(=O)(=O)Nc2ccccc2N2CCCCC2)cc1	GLP-1R inv ag 2.8µM
COc1ccc(NC(=O)Nc2nc(C(N)CC(C)C)cs2)cc1 (stereo not given)	GLP-1R inv ag inconclusive (no result: RGS4 inhibitor)
COc1ccc(CC2(CO)CCN(CC3=Cc4cc(Cl)ccc4OC3)CC2)cc1	GLP-1R inv ag 2.82µM, HEK293 tox inconclusive
O=C(Nc1cccc(S(=O)(=O)N2CCCCCC2)c1)C1CCN(C(=O)c2ccc(Cl)cc2)CC1	GLP-1R inv ag 8.91µM
CCCS(=O)(=O)NC(=O)C1(C)CCN(C(=O)Cc2ccc(OC)c(OC)c2)C1 (stereo not given)	none (no result: RGS4 inhibitor)
COc1ccc(N(CC(=O)NCc2ccccc2Cl)S(=O)(=O)c2c(C)nn(C)c2C)cc1	none
Cc1cc(C)c(S(=O)(=O)N2CCCCC2)cc1N(C)S(=O)(=O)c1ccc(Cl)cc1	GLP-1R inv ag 13µM
COc1ccc(OC)c(-c2csc(NC(=O)c3ccc(F)cc3)n2)c1	GLP-1R inv ag 10µM
CC(C)c1ccccc1NC(=O)Nc1nc(C(N)Cc2ccc(C(F)(F)F)cc2)cs1 (stereo not given)	GLP-1R inv ag 13µM, HEK293 tox inconclusive (no result: RGS4 inhibitor)
CC(=O)N1N=C(c2ccc(Br)cc2)CC1c1cccc([N+](=O)[O-])c1 (stereo not given)	GLP-1R inv ag 11.2µM (no result: RGS4 inhibitor)
COc1ccc(N2CCN(C(=S)NC(=O)c3cccs3)CC2)c([N+](=O)[O-])c1	GLP-1R inv ag inconclusive, HEK293 tox inconclusive
O=C(CCc1ccccc1)NC1(Cc2ccccc2)CCN(CCc2cccs2)C1=O (stereo not given)	GLP-1R inv ag 10µM
O=[N+]([O-])c1cccc(/C=C2\CCc3cnn(C4CCS(=O)(=O)C4)c32)c1 (stereo not given)	none (no result: RGS4 inhibitor)
COC(=O)C(Oc1ccc2c(-c3ccc(OC)cc3)cc(=O)oc2c1)c1ccccc1 (stereo not given)	none

Screening data from PubChem.
